In the supplement of paper PMC6555819 one finds PBM binding z-score data, which are given here for 40 sequences.

For this test, the system named is VDR:RXRa (NR concentration 270 nM, RXRa partner concentration 90 nM). The test is described as follows: PBM binding z-score (relative to random genomic background probes); higher = stronger binding; sequences stand for … in GC…GCGATTGACAGCGTAGAATGAAGG
The procedure: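 Protein-binding microarray (Agilent 4x180K custom design, double-stranded 60-nt probes: 5' GC cap, 34-nt variable region, 24-nt constant primer region; full probe sequence given). Purified or IVT nuclear receptor:RXRα heterodimers (3:1 NR:RXRα, mostly 270:90 nM) or homodimers were incubated for 1 h in PBS with 2% milk and no ligand, then detected with Alexa488 antibodies. Fluorescence from o1-orientation probes (~5 replicates averaged) was converted to z-scores against 500 random hg19 background probes. Variable regions are seed direct-repeat (DR0–DR5) sites, all their single-nucleotide variants and half-site ablations.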
Sequence GCATATCGGTAATACAAGGTGAAAGTCCGATTGT displayed a PBM binding z-score of 0.0318.

Sequence CGTCCAAGGTCAATGCTAGTTCAGTGAAAGCATT registered a PBM binding z-score of 4.84.

The sequence GCAGACAGGTGAAACGCATGTAACTCAGGGTGGC yielded a PBM binding z-score of -0.601.

For GTACCAAGGTGAATAGGTCGTCGATGAGTAGGCG, the PBM binding z-score was 0.97.

CCGGCTAGGTCAATGGTCAGCTAAAGCAGCTCGC yielded a PBM binding z-score of 0.907.

For TAGTCTAGGTCATGCGGGCCAGTATAGTGTCGGC, the PBM binding z-score came out at 2.86.

For GGAAGGAGGGCATTCGAGTTGATAGCATGGCGAT, the PBM binding z-score came out at 2.46.

Consider CCGACTGGGGCATAAGGTTAACATAAGCCAGCCC, for which the PBM binding z-score came to 0.684.

CCTCCTGGGCCATTCAGAGGTCATTGATCATATG displayed a PBM binding z-score of 3.97.

In the case of TCTAGTTGGTCAGGGAGGTCACACACGACGGGTA, the PBM binding z-score turned out to be 5.4.

In turn, CAAGCTAGGTCACGAAAGGTCAAAGTCGAATGAC showed a PBM binding z-score of 6.88.

Sequence CCTGCTAGGTCAATGGCCAGCTAAAGCAGCTCGC displayed a PBM binding z-score of 0.561.

As to ACTATTAGTTGAGACGAGGACAACCGATAGGTTG, the PBM binding z-score was 0.286.

For the sequence TGAATGGGGTTATAAGATCAGGGAACGTTGCAAA, the PBM binding z-score stood at 2.58.

TCGAGTAGGTTAGTCGGGGCAGTCAGCCAACATA returned a PBM binding z-score of 0.666.

CCTAGCAGGCCAGAGTCACTCAAGCATTTCGCTT returned a PBM binding z-score of -0.665.

ACTATTAGTTGACTTACGGCAACCGATACGACGC displayed a PBM binding z-score of 0.0942.

AATACAGGGTCACTAGGCCAGCGTAGGTACGAAT had a PBM binding z-score of 4.16.

As to TCACCAAGGTGAGCTGAGGTCGTTGATCCAACTC, the PBM binding z-score was 3.97.

CCTAGTCGGTCAGGAGGTCACACACCGGATATGA showed a PBM binding z-score of 3.97.

ATCTCTAGGTAACAAGTTCTGTGAAAGAGAGGAC came in with a PBM binding z-score of 0.359.

GCGACTGGGGCATCCGCAGGTTACCATAACTTAA registered a PBM binding z-score of -0.12.

Consider TCTTTTAGATCAATAGAGGTTAAGAAAGTGCGCT, for which the PBM binding z-score was determined as 2.22.

CGTCCAACGTCAAAGGTCAGTGAAGAGATGACGG showed a PBM binding z-score of 2.8.

Sequence TCATATAGGTAATACAGGTGAACGTCGGCATCTA yielded a PBM binding z-score of 1.18.

ACAGACAGGTGATGAAGGTAACTCTGGCTATCAT showed a PBM binding z-score of 0.00307.

ATCGAAAGGTCGAAGGTGAGTATCCCCACCCGAA showed a PBM binding z-score of 2.53.

In the case of AGAACGTGGGCACGCTGAGTTGATAGCAGAGTAG, the PBM binding z-score was -0.467.

With GCGACTGGGGCATCAGCAGGTTACCTTAACTTAA, the PBM binding z-score was -0.355.

CGAACTAGGTCATTGACAGGACTGTGAATAGTAA had a PBM binding z-score of 1.65.

Sequence ATCTCTAGGTAAGACTCAGTTCAGTCAAGAACGC displayed a PBM binding z-score of 0.989.

Turning to CCGACTGGGGCAGAAACGTTACCATACCATCCGG, the PBM binding z-score was -0.901.

The sequence TCAGACTGGTGAAGGTAACTCAGGTACGCAGTCG yielded a PBM binding z-score of 0.31.

Regarding ATATGTACGTTAAGGGTCATTCAGGTTGGTTCGC, the PBM binding z-score is 5.64.

With CGTCCAAGGGCAGAGAGGTCAGTGAATGCCGAGT, the PBM binding z-score worked out at 5.05.

Consider GCTGCTGGGTCAACTGATGGTCAGCTAAAGCTCG, for which the PBM binding z-score amounted to 1.82.

Turning to TGAATGAGGTTATAGATCAGGGAACGTGGCGTCG, the PBM binding z-score turned out to be 1.06.

Turning to TGAAGGAGGTTAAAGATCAGGGAACGTGGCGTCG, the PBM binding z-score was found to be 1.24.

In the case of CGTCAAAGTACAAGGTAACGTAACAGAAAGCAGC, the PBM binding z-score amounted to 0.215.

CGAACTAGGTCAAGGACAGTGACTCTCCGCACGC showed a PBM binding z-score of 1.19.
